# Experimental data reported in PubChem BioAssay.
# Calls of active or inactive are those of the source.
# What was measured:
# [1] = A549 cell viability effects, profiling panel, calcein-AM fluorescence, 48 h, basal (AID 1162); details: higher = more signal
# [2] = adipocyte viability effects, profiling panel, cell-based, 3T3-L1 adipocytes, calcein-AM fluorescence, 48 h, basal (AID 1163); details: 3T3-L1 adipocytes viability, higher = more signal
# [3] = HepG2 cell viability effects, profiling panel, calcein-AM fluorescence, 48 h, basal (AID 1164); details: higher = more signal
# [4] = MM1S cell viability effects, profiling panel, calcein-AM fluorescence, 48 h, basal (AID 1165); details: higher = more signal;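 note: viability of MM1S multiple myeloma cells under basal unstimulated conditions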
# [5] = basal RPMI8226 viability, no added stimulus, profiling panel, cell-based, calcein-AM fluorescence, 48 h, PK04 Diversity Set (AID 1166); details: RPMI8226 myeloma viability, higher = more signal;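 note: cells grown under basal conditions without added stimulus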
# [6] = basal HepG2 mitochondrial membrane potential changes, profiling panel, cell-based, JC-1 fluorescence, 24 h, 100 nL compound (AID 1167); details: higher = more signal
# [7] = basal 3T3-L1 adipocyte mitochondrial potential changes, profiling panel, cell-based, JC-1 fluorescence, 3T3-L1 adipocytes, 24 h, 100 nL compound (AID 1168); details: JC-1 mitochondrial fluorescence, higher = more signal, called active from +8 up or from −8 down
# [8] = basal RPMI8226 mitochondrial membrane potential changes, profiling panel, cell-based, JC-1 fluorescence, 24 h, 100 nL compound (AID 1169); details: RPMI8226 myeloma, JC-1 mitochondrial potential fluorescence, higher = more signal
# [9] = basal MM1S mitochondrial membrane potential changes, profiling panel, cell-based, JC-1 fluorescence, 24 h, 100 nL compound (AID 1170); details: higher = more signal
# [10] = A549 lung cancer cell viability effects, profiling panel, resazurin fluorescence, 24 h, PK04 Diversity Set (AID 1171); details: higher = more signal, called active from +8 up or from −8 down
# Note: test concentration not given here.
Structure (SMILES),z-score [1],z-score [2],z-score [3],z-score [4],z-score [5],z-score [6],z-score [7],z-score [8],z-score [9],z-score [10]
COCC(=C=CC[C@H](O)c1ccc(OCCO)cc1)CCO,1.06,0.156,-0.587,-1.28,0.231,-0.255,-0.597 (inactive),0.854,0.464,1.01 (inactive)
CCCCN1CC=CC23O[C@@H]4/C=C\CCCOC(=O)C4[C@H]2C(=O)N(CCO)[C@@H]3C1=O (stereo not given in full),-0.129,1.63,-0.0509,1.04,-0.711,-0.415,0.0794 (inactive),0.378,1.39,-0.688 (inactive)
COC(=O)[C@@H]1N=C(c2ccc(OCCCO)cc2)O[C@@H]1c1ccccc1,0.623,0.469,-0.677,0.565,0.474,-0.659,-0.652 (inactive),0.278,-0.241,0.331 (inactive)
COC(=O)[C@@]1(Cc2ccc(OC)cc2)[C@H]2c3cc(C(=O)N(C)C)n(Cc4ccc(OC(F)(F)F)cc4)c3C[C@H]2CN1C(=O)c1ccccc1,-1.34,-0.306,-0.77,-3.39,-4.11,-2.18,-0.922 (inactive),-0.791,-2.79,-1.36 (inactive)
CCOC(=O)C[C@H]1[C@H](OC(=O)c2ccccc2-c2ccccc2)[C@@H](NC(=O)c2ccc3ccccc3n2)c2cc(OCCCO)ccc2N1C(=O)Cc1ccc(OC)cc1,0.278,0.054,0.266,0.0554,-0.826,0.972,-0.363 (inactive),-0.209,-0.112,0.0225 (inactive)
COc1ccc([Si](C)(C)[C@H]2[C@H](CC(=O)N(CCO)Cc3ccccc3)O[C@@]3(C(=O)N(C)c4c(Br)cc(C)cc43)[C@@H]2C)cc1,-3.51,-0.346,-4.11,-2.75,-4.66,-2.26,0.0268 (inactive),-1.07,-2.16,-1.02 (inactive)
CC(C)[Si]1(C(C)C)OCc2cc(C3CC3)nc(-c3ccc(Oc4ccccc4)cc3)c21,1.25,0.676,0.468,-0.795,-1.94,-2.33,0.138 (inactive),-0.989,0.196,2.94 (inactive)
COCCOC(=O)N1C(=O)[C@@]2(c3ccccc31)[C@H](C(=O)NC[C@H](O)c1ccccc1)[C@H]1C(=O)O[C@H](c3ccccc3)[C@H](c3ccccc3)N1[C@@H]2c1ccc(O)cc1,0.0528,2.18,-0.921,-1.12,-3.46,-1.33,-0.221 (inactive),-1.32,-0.0503,0.0737 (inactive)
CC[C@@H]1O[Si](C(C)C)(C(C)C)c2c1cc(-c1cc(C)c(OC)c(C)c1)nc2-c1ccc(Oc2ccccc2)cc1,-0.472,-0.25,-0.601,0.287,-0.388,-0.557,0.202 (inactive),0.756,0.207,1.69 (inactive)
CS(=O)(=O)CCOC(=O)C1=CC(c2ccc(CO)cc2)=CC(C2CC2)N(Cc2sc3ccccc3c2Cl)C=C1C(=O)OCCS(C)(=O)=O (stereo not given),-0.852,-0.716,0.0312,-3.29,-2.92,0.424,0.662 (inactive),-0.943,-1.87,-1.05 (inactive)
CCCCC(=C=CC[C@H](O)c1ccc(OCCO)cc1)CCO,-0.113,0.524,0.761,-2.4,0.0135,-1.25,-0.968 (inactive),-0.573,-0.952,0.533 (inactive)
C=CCC(OC(C)=O)[C@@H]1[C@@H](N(Cc2cccc3ccccc23)C(=O)Cc2ccc(OC)cc2)c2cc(OCCCO)ccc2N1C(=O)c1ccc(-c2ccccc2)cc1 (stereo not given in full),-0.433,1.12,0.256,-0.47,0.0509,2.36,0.286 (inactive),0.0206,0.621,0.48 (inactive)
[N-]=[N+]=NCc1ccccc1[C@@H]1OC(c2ccc(OCCCO)cc2)=N[C@]1(CCS(=O)(=O)c1ccccc1)C(=O)O,0.338,-0.801,1.05,0.078,-0.206,-1.69,-1.02 (inactive),-0.178,-1.39,-0.216 (inactive)
CC(C)C(O)C1C=CC2C(=O)N(c3ccccc3)C(=O)C2N1Nc1ccccc1 (stereo not given),-1.17,-0.68,-0.917,-0.528,-1.03,-1.6,-0.855 (inactive),0.0949,-1.35,0.184 (inactive)
